# Source: PubChem
# The list is not random: actives were taken first. Their share in the collection is about 2.7%.
# Tau fibril ThT = inhibitors of human tau fibril formation, thioflavin T binding. recombinant tau K18 P301L, heparin-induced fibrillization, ThT fluorescence. Potency, µM (titrated, usually from 57.4 µM), without a hit: at the top dose activity, negative = inhibition, most hits filed as inhibitors. P10636. 270,000 tested, 2.1% active; also: potency is read from the fitted curve at half-maximal effect; nearly all actives have a fitted effect of over 55% in size
# Target sequence (P10636 561-689 P618L limits assumed): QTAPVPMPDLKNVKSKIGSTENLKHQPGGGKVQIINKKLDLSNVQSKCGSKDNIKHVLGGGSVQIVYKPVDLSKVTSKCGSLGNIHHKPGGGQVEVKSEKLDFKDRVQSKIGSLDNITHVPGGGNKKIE
#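 In this qHTS, human K18 P301L tau is incubated with compound and heparin for 6 hr at 37 C, and Thioflavin T fluorescence then reports fibril load.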
# Tau fluor counter = counter-screen for tau fibril formation inhibitors. 280,000 tested, 0.93% active. Potency, µM (highest dose often 57.7 µM), for the others: at the highest dose activity change, negative = decrease. tau K18 P301L (four-repeat tau fragment) Alexa594 fluorescence, heparin fibrillization; also: potency is read from the fitted curve at half-maximal effect; nearly all actives have a fitted effect of over 55% in size
#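 Human K18 P301L tau (15 uM unlabeled plus 0.24 uM Alexa 594-labeled, final) in 100 mM sodium acetate pH 7 was mixed with compound and 20 uM heparin and incubated 6 hr at 37 C.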
# Tau FP inhib = tau fibrillization inhibition (FP); Potency, µM (highest dose often 57.7 µM), inactives show at the highest dose activity, negative = inhibition, most hits filed as inhibitors; P10636; 280,000 tested, 0.39% active; K18 P301L tau heparin fibrillization, Alexa594 FP, 6 h; also: potency is read from the fitted curve at half-maximal effect; nearly all actives have a fitted effect of over 55% in size
#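 Read-out: fluorescence polarization of Alexa 594-labeled tau (0.24 uM), 555 nm excitation, 632 nm emission. Mixtures held 15 uM unlabeled K18 P301L, compound and 20 uM heparin, pH 7 acetate buffer, incubated 6 hr at 37 C.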
# Coupling enz = coupling enzyme interference in Giardia aldolase counter-screen | AID 2472 | coupling enzyme system counterscreen, AmpLite Red fluorescence | 290,000 tested, 0.67% active | activity change, negative = inhibition, % at 58.2 µM, hits read low; in the data active = activity change below about -30%
#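 First, compound is pin-transferred into glyceraldehyde-3-phosphate coupling-enzyme reagent at 57.5 uM final and held 10 min at RT. Next, substrate, coupling system and AmpLite Red are added. After 20 min RT, fluorescence (525/598 nm) is read.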
# * hit, by the source's call; u = inconclusive; x = no result shown; [ ] = remark or other dose. Unless noted, calls follow the shape of the dose curve; as a rule, active = well fitted curve in the direction sought with a large enough effect; inconclusive = small, poorly fitted or top-dose-only effect, or another doubt; inactive = no such curve, though single readings can be large; an effect the other way counts as inactive or inconclusive. % is scaled to controls: 0 for no effect and ±100 for the full control effect.
SMILES,Tau fibril ThT,Tau fluor counter,Tau FP inhib,Coupling enz
O=C(Cn1nnc(-c2cccc(C(F)(F)F)c2)n1)NCc1ccc(F)cc1,3.2%,0.9%,-6.7%,x
COc1ccc(Cl)cc1Nc1ccc2cc(S(=O)(=O)N3CCCCC3)ccc2n1,-8.9%,10µM*[quencher],0.1%,x
CC(/C=C1\SC(=S)N(NC(=O)c2ccccc2C)C1=O)=C\c1ccccc1,3.98µM*,u,2.4%,-3.6
Cc1ccc(C)c(-n2c3nc(=O)[nH]c(=O)c-3cc3cc([N+](=O)[O-])ccc32)c1,0.6%,-4.4%,7.3%,-47.4*
Cc1[nH]c2ccccc2c1/C=N/NC(=O)c1cccc(S(=O)(=O)Nc2cccc(C(F)(F)F)c2)c1,u,8.91µM*[quencher],u,-19.9
O=C(Nc1ccc(N2CCOCC2)cc1N1CCOCC1)c1ncoc1-c1cccc(F)c1,x,x,x,-0.1
CC(OC(=O)CCc1c[nH]c2ccccc12)C(=O)c1ccccc1 (stereo not drawn),u,11.2µM*[quencher],4.6%,-4.8
COC(=O)c1c(C)n(-c2ccccc2)c2ccc(O)cc12,u,-29.0%,-9.7%,-16.6
O=C1NC(c2ccc(Cl)c([N+](=O)[O-])c2)Nc2ccccc21 (stereo not drawn),-16.0%,-11.9%,-6.5%,-0.1
CC(=O)NCCNc1nc(-c2ccc(N(C)C)cc2)nc2ccccc12,u,u,12.9%,-1.3
Cc1ccc2nc3sc(C(=O)N4CCOCC4)c(N)c3cc2c1,-16.7%,-11.2%,4.7%,-3.6
Oc1ccc(Nc2nc(-c3ccccc3F)nc3ccccc23)cc1,x,x,x,0.7
CCOC(=O)c1c(C)[nH]c(N=Nc2ccccc2C)c1C,5.01µM*,u,5.0%,-4.4
CC(=O)Nc1cccc(N=NN2CCOCC2)c1,u,-15.3%,u,1.3
COc1ccc(N=Nc2ccc(N)nc2N)cc1,2.51µM*,u,u,-2.9
O=S(=O)(Nc1ccc(-n2cccc2)cc1)c1ccc(F)cc1,-0.9%,u,-15.8%,-0.6
O=C(O)c1ccc(Cl)c2c1C1C=CCC1C(c1ccccn1)N2 (stereo not drawn),14.1µM*,14.1µM*[quencher],u,-19.5
COc1ccc(Cl)cc1NC(=O)Cn1c2ncccc2c(=O)n1-c1ccc(C)c(C)c1,4.8%,-1.4%,-0.3%,x
CCc1ccc(-c2cc(C(=O)N/N=C/c3c[nH]c4ccccc34)[nH]n2)cc1,u,10µM*[quencher],-6.5%,-1.8
COc1ccccc1Nc1ccc(C(=O)NCc2cccs2)cn1,-2.2%,-5.9%,-2.7%[2.34 µM],18.3
COc1cc(NS(=O)(=O)c2ccc3c(c2)CC(=O)N3)cc(OC)c1OC,-4.6%,-11.9%,-6.7%,x
O=C(Nc1ccc(Nc2ccccc2)cc1)Nc1ccccc1Cl,3.98µM*,3.98µM*[quencher],u,0.5
COC(=O)c1ccccc1-c1ccc(C(c2c(C)[nH][nH]c2=O)c2c(C)[nH][nH]c2=O)o1,-2.8%,-11.7%,-5.1%,-0.6
COC(=O)c1ccccc1-n1cc2c(c1-c1cccc(C)c1)c(=O)n(C)c(=O)n2C,-6.1%,-8.7%,-7.7%,x
CC(C)c1cc(C(=O)N/N=C/c2c[nH]c3ccccc23)n[nH]1,x,-16.3%,7.5%,0.2
SMILES,Tau fibril ThT,Tau fluor counter,Tau FP inhib,Coupling enz
COc1ccc2ccccc2c1C1CC(=O)N2CN(Cc3ccco3)CSC2=C1C#N (stereo not drawn),u,-23.1%,u,-17.5
COc1cc2[nH]c3c(N4CCN(c5ccc(Cl)cc5)CC4)ncnc3c2cc1OC,u,u,13.7%,-1.0
Cc1ccc(Nc2nc(-c3sc(NC(=O)c4cccc(Cl)c4)nc3C)cs2)cc1,u,u,u,-2.3
COc1ccccc1NC(=O)CSC(N)=O,31.6µM*,-20.2%,u,1.9
COc1ccc(OC)c2c1C(=O)C(Cl)=C(Cl)C2=O,4.47µM*,u,17.8µM*,-44.9*
COCCn1c(=O)c(CCc2ccccc2)nc2cnc(Oc3cccc(Cl)c3)nc21,x,x,x,1.8
O=C(Nc1nc(-c2cccc([N+](=O)[O-])c2)cs1)C(c1ccccc1)c1ccccc1,-20.3%,u,-4.3%,-4.7
Cc1ccc(C)c(Cn2c(=O)n(C(C)C)c(=O)c3oc4ccccc4c32)c1,3.3%,2.0%,-2.6%,x
O=C(NC1CCCCC1)C(c1ccncc1)N(Cc1ccc2c(c1)OCO2)C(=O)c1cnsn1 (stereo not drawn),4.8%,-5.3%,-14.3%,-46.4*
O=C(N/N=C/c1cn(-c2cccs2)nc1-c1ccccc1)c1ccc(O)cc1,4.7%,10µM*[quencher],u,-1.4
Oc1ccc(/C=N/Nc2ccc(Cl)nn2)c(O)c1O,x,x,x,-37.9*
O=C1S/C(=C\C=C\c2ccco2)C(=O)N1c1ccccc1,14.1µM*,u,u,1.9
CCCC(=O)OCCNc1cc(SCc2ccco2)c2nonc2c1[N+](=O)[O-],3.98µM*,4.47µM*[quencher],u,-12.7
CN(C)c1ccc(C2NCCS2)cc1 (stereo not drawn),28.2µM*,-15.3%,u,-0.8
Cc1cc(O)c2c(c1O)C(=O)c1c(O)cc(C)c(O)c1C2=O,u,-27.3%,-14.7%,-4.3
Oc1ccc(N=Cc2ccc(OCc3ccccc3)cc2)cc1,3.98µM*,u,12.6µM*,-32.1*
Oc1ccc(Nc2nc(-c3ccc4ccccc4c3)cs2)cc1,5.01µM*,7.94µM*[quencher],u,-25.6
COc1cc(Br)cc(CN2CCN(C/C=C/c3ccccc3)CC2)c1O,-17.6%,-14.3%,u,0.5
O=C(Cn1c(=O)n(Cc2ccc(C(=O)NCc3ccc4c(c3)OCO4)cc2)c(=O)c2ccccc21)Nc1ccccc1F,3.3%,-15.4%,u,x
NC(=O)C1CCN(c2csc3ccc(F)cc3c2=O)CC1,-2.3%,4.8%,-1.3%,x
COc1ccc(-c2n[nH]c(C)c2-c2ccc(Cl)cc2)c(O)c1,u,20µM*[quencher],-10.4%,1.5
CCOc1ccc(/C=C(\C#N)C(=O)Nc2sc3c(c2C(=O)OC)C(C(=O)OC)CC3)cc1OC (stereo not drawn),3.16µM*,-22.9%,u,x
CC1=NN(c2ccccc2)C(=O)/C1=C/c1ccc(Cl)cc1,x,x,x,-0.1
C=C/C(=C\C)C[C@@H](CC(=O)N[C@@H](CCC(=O)O)CC(=O)O)NC(=O)[C@@H]1CNCC[C@H]1NC(=O)C[C@@H](NC(=O)C[C@H](Cc1ccccc1)NC(=O)[C@@H]1CCCC[C@H]1N)C(C)C,-4.5%,-17.6%,-9.7%,1.3
CSc1nnc(C)c(/C=C/Nc2ccc(F)cc2)n1,u,-21.5%,-5.5%,-4.6
CC(=O)Nc1nc(C)c(-c2csc(Nc3cccc(C(C)=O)c3)n2)s1,x,x,x,-9.9
Oc1ccc(NCc2ccccc2OCc2ccc(Cl)cc2)cc1,14.1µM*,u,-14.8%,x
COc1ccc(-c2csc(-c3[nH]cnc3N)n2)cc1,11.2µM*,15.8µM*[quencher],-1.0%,-0.7
O=C(Nc1csc([N+](=O)[O-])c1)Nc1ccccc1Cl,x,25.1µM*[quencher],-0.1%,-3.2
O=C(CS(=O)c1ccc(C(F)(F)F)cc1[N+](=O)[O-])Oc1ccc(Cl)cc1 (stereo not drawn),22.4µM*,u,u,-15.0
